Rows were chosen to be rich in hits. Some 19% of all compounds tested hit in one or more screens of this group.
TDP1 cell noCPT: qHTS for Inhibitors of human tyrosyl-DNA phosphodiesterase 1 (TDP1): qHTS in cells in absence of CPT; AID 686978, 2013; DT40 Tdp1-/- hTDP1 cells, no CPT, ATP luminescence, 48 h; Potency, µM (highest dose often 46.2 µM), without a hit: top-dose activity change, negative = growth inhibition, actives largely listed as inhibitors; actives 15% (n = 420,000); also: potency is read from the fitted curve at half-maximal effect; nearly all actives have a fitted effect of over 55% in size
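Seeded 400 DT40-hTDP1 cells/well (vehicle DMSO, no 20 nM CPT); pinned compounds; ≥48 hr at 37 °C; CellTiter-Glo luminescence as viability measure.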
TDP1 cell CPT: growth inhibition of DT40 Tdp1-/-;hTDP1 cells with camptothecin (screen for TDP1 inhibitors); chicken DT40 Tdp1-/-;hTDP1 cells + 20 nM CPT, ATP luminescence, 48 h; Potency, µM (doses to about 46.2 µM), inactives show at the highest dose activity change, negative = growth inhibition, usual class: inhibitors; actives 12% (n = 420,000); also: potency is read from the fitted curve at half-maximal effect; nearly all actives have a fitted effect of over 55% in size
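Chicken DT40 Tdp1-/- cells complemented with human TDP1, 400 cells/well, exposed to compounds plus 20 nM camptothecin for at least 48 h at 37 C; viability read as ATP content by CellTiter-Glo luminescence.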
HT1080 IDH1KD tx: HT-1080 IDH1 knockdown cell toxicity (counter line); HT-1080 IDH1 knockdown viability, ATP luminescence, 48 h; Potency, µM (titrated, usually from 46.1 µM), for inactives: top-dose activity, negative = toxicity, most hits filed as cytotoxic; actives 2% (n = 360,000); AID 686971;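 also: potency is read from the fitted curve at half-maximal effect; 0% = DMSO wells and -100% = cell-free medium wells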
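Assay cells: HT-1080 with IDH1 knockdown, 750 per well, RPMI/5% FBS. Exposure: 48 h at 37 °C following 2 h pre-incubation. Read: CellTiter-Glo luminescence; fitted concentration-response, curve class assigned.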
IL1B secr inh: blocks inflammasome-driven IL-1 beta release; THP-1 LPS/ATP IL-1B secretion, AlphaLISA, 16 h; active compounds read low; activity change, % at 57.5 µM; actives 4.7% (n = 360,000); AID 743279; in the data active = activity change below about -50%; inconclusive = mostly about -30% to -49%
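Secreted IL-1B measured by AlphaLISA bead assay after 16 h compound exposure of THP-1 cells; compounds (final up to 57.5 uM) added 1 h before LPS (250 ng/mL) and ATP (1.25 mM) stimulation; lower signal means less secretion.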
HT1080NT lethal: kills 2HG-producing HT-1080-NT fibrosarcoma cells; HT-1080-NT fibrosarcoma viability, CellTiter-Glo ATP luminescence, 48 h; Potency, µM (highest dose often 46.1 µM), without a hit: top-dose activity, negative = less viability, most hits filed as cytotoxic; actives 1.6% (n = 360,000);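 also: NT is the 2HG producing partner of a matched IDH1 knockdown line; potency is read from the fitted curve at half-maximal effect; 0% = DMSO-treated cells and -100% = media-only wells without cells; nearly all actives have a fitted effect of over 55% in size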
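A 48-hour cytotoxicity screen used HT-1080-NT cells plated 2 hours before compound delivery. ATP-based CellTiter-Glo luminescence measured viability, normalized to DMSO and no-cell controls.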
* marks the source's active call; other numbers are inactive results; ? = inconclusive; nt = no result shown; [ ] = remark or other dose. Unless noted, calls follow the shape of the dose curve; as a rule, active = well fitted curve in the direction sought with a large enough effect; inconclusive = small, poorly fitted or top-dose-only effect, or another doubt; inactive = no such curve, though single readings can be large; an effect the other way counts as inactive or inconclusive. Unless noted, % is scaled to controls: 0 for no effect and ±100 for the full control effect.

SMILES | TDP1 cell noCPT | TDP1 cell CPT | HT1080 IDH1KD tx | IL1B secr inh | HT1080NT lethal
COc1ccc(C(C[N+](=O)[O-])c2c(C)[nH]n(-c3ccccc3)c2=O)cc1 (centres undefined) | 16µM* | 13µM* | -24% | -52* | ?
COc1ccccc1/C=C/CN1CCC(Oc2cc(C(=O)NC3CC3)ccc2OC)CC1 | 2.1µM* | ? | 2% | -8 | -1%
Nc1c(C(=O)N2CCCC2)sc2nc3c(cc12)CCCCCC3 | ? | ? | 3% | -19 | 7%
COc1ccc(CN(C(=O)c2ccco2)C2CCS(=O)(=O)C2)cc1 (centres undefined) | -4% | 8% | 23% | 0 | 9%
CCc1nc2ccccc2c(C(=O)OCC(=O)NCc2ccco2)c1C | ? | ? | -9% | 0 | -7%
CC(=O)Nc1nc2ccccc2n1CCOc1ccccc1 | ? | ? | -28% | 24 | -20%
COC(=O)c1ccc(COc2ncnc3c(Cl)cc(Cl)cc23)o1 | -13% | -11% | -12% | 13 | -13%
c1ccc(CCSc2ncnc3nc[nH]c23)cc1 | 8.2µM* | 16µM* | -15% | 42 | -5%
COc1ccc(CCNC(=O)C(C(=O)c2ccccc2)n2ccccc2=O)cc1OC (centres undefined) | 5.8µM* | -20% | 7% | -2 | 6%
O=c1c2ccccc2sn1-c1ccc(S(=O)(=O)N2CCCCC2)cc1 | 16µM* | 2.1µM* | 0% | -91* | 2%
Cc1c(C(=O)NCCCc2ccncc2)cnn1-c1ncc2c(n1)-c1ccccc1CC2 | ? | -5%[9.04 µM] | nt | nt | nt
CC(C)NC(=O)c1ccc2c(c1)N(Cc1cccc(Cl)c1)C(=O)c1ccccc1S2=O (centres undefined) | ? | 21µM* | nt | nt | nt
CC(=O)N1c2ccc(S(=O)(=O)N3CCC(C(=O)N4CCN(c5cccc(C(F)(F)F)c5)CC4)CC3)cc2CC1C (centres undefined) | 2.3µM* | 8.2µM* | -28% | -30 | ?
C[S+](C)CC(=O)c1ccc2ccccc2c1 | -12% | -15% | nt | nt | nt
Cc1cc([N+](=O)[O-])nn1CC(=O)NNC(=S)Nc1ccc(F)cc1 | -10% | -7% | -2% | 57 | 0%
Clc1ccc(/C=N/Nc2nnc(Cl)c3ccccc23)cc1 | ? | ? | -5% | 38 | 10%
CCOC(=O)c1cccc(NC(=O)c2ccc3nc(Cc4ccccc4)oc3c2)c1 | 16µM* | 23µM* | nt | nt | nt
COc1ccc(OCCCC(=O)OCC(=O)N2CCN(S(=O)(=O)c3ccc(C)cc3C)CC2)cc1 | ? | -18% | 0% | 12 | 10%
O=C(/C=C/c1ccco1)NCC1(c2ccccc2)CCCC1 | ? | 12µM* | 5% | -4 | 15%
CCn1c(/C=C2/C(=O)N(C)c3ccccc32)nc2ccccc2c1=O | 16µM* | ? | -20% | -16 | -18%
COc1ccc(-c2nc3cnc(N4CCOCC4)nc3n(Cc3cccs3)c2=O)cc1 | -2% | -23% | nt | nt | nt
CC(=O)Nc1ccc2nc(SCC(=O)Nc3ccc(N4CCOCC4)c(Cl)c3)sc2c1 | ? | ? | -13% | 0 | 0%
CN(c1ccccc1)S(=O)(=O)c1cccc(NC(=O)CC(C)(C)C)c1 | 15µM* | 16µM* | 1% | -23 | 20%
COCc1nnc(NC(=O)c2ccc(S(=O)(=O)N(CC(C)C)CC(C)C)cc2)o1 | ? | ? | ? | 89 | ?
CCOc1ccccc1Nc1cc(C)c2cccc(C)c2n1 | -24% | -5% | -9% | 34 | 0%
SMILES | TDP1 cell noCPT | TDP1 cell CPT | HT1080 IDH1KD tx | IL1B secr inh | HT1080NT lethal
Cc1cccc(N2CCN(C(=O)CN3CCOc4ccccc43)CC2C)c1 (centres undefined) | ? | 23µM* | -1% | -24 | 3%
Clc1ccc(CN2C3=NCCCN3c3ccccc32)cc1Cl | 15µM* | -120% | ? | nt | ?
FC(F)(F)c1ccccc1CN1CCCC(N2CCN(c3ccccc3)CC2)C1 (centres undefined) | ? | ? | -1% | 10 | 13%
Cc1ccc(C(=O)NC(=S)NNC(=O)c2ccc([N+](=O)[O-])cc2)cc1 | 15µM* | ? | -4% | 52 | -10%
CCOc1ccc(CCN2CN(CC)CNC2=S)cc1OCC | 21µM* | -18% | 1% | 14 | -4%
CCOC(=O)C1=CC[C@@H](c2ccccc2)N(S(=O)(=O)c2ccc(C)cc2)[C@H]1C | 23µM* | ? | ? | 53 | -10%
CNc1ccc(C=C2C=CC=C2)cc1 | ? | 11µM* | nt | nt | nt
CCOC(=O)C(C)NC(=O)c1cn(-c2ccc(OC)cc2)c(=O)c2ccccc12 (centres undefined) | 0% | -11% | 9% | -11 | 17%
O=C1C(Cl)=C(NCCCO)C(=O)c2ccccc21 | 18µM* | 23µM* | ? | 57 | ?
CCOC(=O)C1CCN(C(=O)Nc2ccc3c(c2)nc(C)n3C)CC1 | 2% | -3% | 5% | -4 | -1%
CC(C)Cn1c(SCC(=O)N2CCCCC2)nc2ccccc2c1=O | 26µM* | ? | -9% | -1 | -17%
Cc1ccc(C(=O)Nc2cccc(-c3ccc(N4CCOCC4)nn3)c2)cc1C | ? | ? | -5% | 17 | -28%
COc1ccc(-c2nn3c(-c4ccccc4)nnc3s2)cc1 | ? | ? | -22% | -55* | -19%
COc1ccc(OC)c(NC(=O)C2(C)CCN2Cc2cccc(OC)c2F)c1 (centres undefined) | ? | ? | -46% | -17 | ?
CC(=O)Nc1scc(-c2ccccc2)[n+]1-c1ccc(C)cc1 | 13µM* | 15µM* | -9% | -20 | 1%
Cc1ccc(CC(=O)N(Cc2nc(-c3ccc(C)cc3)no2)C(C)C)cc1 | 23µM* | ? | nt | nt | nt
CCCC(=O)NCCc1ccc(F)cc1 | -15% | -8% | 21% | 11 | 19%
Cc1ccc(/C=C2\C(=O)Nc3ccccc32)o1 | 3.7µM* | 1.5µM* | -7% | 2 | 4%
COC(=O)c1ccc(Nc2nnc(-c3ccc(C)c(S(=O)(=O)N4CCN(C)CC4)c3)c3ccccc23)cc1 | 23µM* | ? | nt | nt | nt
Cc1nc2c(c(C)nn2-c2ccccc2)c(C)c1CCC(=O)NCCCOC(C)C | 21µM* | -27% | -11% | 15 | -9%
CSc1ccc(CCNC(=O)c2ccc(CS(=O)Cc3ccc(Cl)cc3)o2)cc1 (centres undefined) | 21µM* | ? | -23% | ? | -9%
CC(C)(C)c1ccc(S(=O)(=O)N2CCN(CC(=O)NC(=O)NC3CCCCC3)CC2)cc1 | ? | ? | 5% | -18 | 1%
Cc1cc(C)c(NC(=O)CNC(=O)c2cc([N+](=O)[O-])ccc2N2CCOCC2)c(C)c1 | -2% | -26% | 11% | -14 | 5%

Compound activity deposited in PubChem by National Center for Advancing Translational Sciences (NCATS).
